# LASV entry inh – qHTS for Inhibitors of binding or entry into cells for Lassa Virus. 300,000 tested, 1.2% active. Potency, µM (top dose mostly 37.9 µM), without a hit: top-dose activity change, negative = inhibition, actives largely listed as inhibitors. Lassa virus pseudotype entry inhibition, cell reporter; calls by dose curve; tested in HEK293 cells; also: potency is read from the fitted curve at half-maximal effect; nearly all actives have a fitted effect of over 50% in size
# FMDV inh – High Throughput Screening for Foot and Mouth Disease Virus Antivirals. FMDV antiviral cell-based qHTS. Potency, µM (series often up to 57.9 µM), for the others: top-dose activity change, negative = inhibition, actives largely listed as inhibitors. 410,000 tested, 1.2% active. AID 1159524, 2015; calls by dose curve; tested in HEK293T cells; also: read-out not given here; potency is read from the fitted curve at half-maximal effect; nearly all actives have a fitted effect of over 45% in size
# Marburg entry inh – qHTS for inhibitors of binding or entry into cells for Marburg Virus; Marburg virus pseudotyped entry inhibition, cell reporter; Potency, µM (titrated, usually from 37.8 µM), for inactives: at the highest dose activity change, negative = inhibition, hits mostly inhibitors; 300,000 tested, 1.8% active; AID 540276, 2011; calls by dose curve; tested in HEK293 cells; also: potency is read from the fitted curve at half-maximal effect
# HCV inh – qHTS Assay for Inhibitors of Hepatitis C Virus (HCV) | Huh7.5.1 HCVcc-Cre infection, luciferase reporter, 44 h | Potency, µM (series often up to 41.8 µM), without a hit: top-dose activity change, negative = inhibition, actives largely listed as inhibitors | 340,000 tested, 3.4% active | AID 651820, 2012; active = well fitted inhibition curve with a large enough effect; inconclusive = small, poorly fitted or top-dose-only effect, or another doubt; inactive = no such curve, though single readings can be large or run the other way; also: potency is read from the fitted curve at half-maximal effect
#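 Infectious HCVcc-Cre (~0.5 moi) was added to cells just after compound, with cells seeded 4 h earlier at 1,000 per well. Luciferase activity after 44 h culture reported infection; substrate was incubated 15 min at room temperature before reading.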
# HCMV antiviral – qHTS Assay for inhibitors of the human cytomegalovirus (HCMV). activity change, negative = inhibition, % at 57.5 µM. AID 1259415, 2018. 410,000 tested, 4.5% active. HFF cells, HCMV-luciferase reporter, 72 h; stronger effect = lower value; in the data active = activity change below about -60%; inconclusive = no clear call, values can overlap the other calls; inactive = above about -39%
#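 Screen run at 2 compound doses on HFFs infected with reporter HCMV, MOI 1 PFU/cell. Luciferase activity from cell lysates at 72 h post infection gave inhibition relative to buffer-only and Salinomycin wells.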
# Numbers without * were called inactive; u = inconclusive; x = no result given; ! = not active in a repeat; [ ] = another dose, or the depositor's remark. In the library only some 7.9% were active in any assay of this set; here they are far more common. % is scaled to controls: 0 for no effect and ±100 for the full control effect.
SMILES,LASV entry inh,FMDV inh,Marburg entry inh,HCV inh,HCMV antiviral
CCOc1ccc(OCC)c(NC(=O)CN2CCN(c3cccc(C)c3)C(C)C2)c1 (stereo not drawn),u,u,u,8.9µM*,-7
CCN(CC)c1ccc(/C=N/NC(=O)Cc2cccs2)c(O)c1,3.2µM*,22%,16µM*,u,-100*
Cc1nn(-c2ccccc2)c2c1C(c1ccc([N+](=O)[O-])cc1)N1C(=N2)C(=O)Nc2ccccc21 (stereo not drawn),u,u,u,u,30
CC(C)CN1C(=O)N[C@@](NC(=O)c2cccnc2)(C(F)(F)F)C1=O,x,x,19%,x,x
CCCCOC(=O)c1ccc(Nc2ncnc3nc[nH]c23)cc1,3%,38%,13%,2%,82
CCN(CC)CCNc1ncnc2c1sc1nc(N3CCOCC3)c3c(c12)CCCC3,u,3%,u,u,-10
CCc1nnc2c3cnn(-c4ccccc4)c3ncn12,u,35%,4%,17%,43
CC(C)CCOc1ccc(Oc2nc(N(C)C)nc(N(C)C)n2)nn1,-2%[46.1 µM],-15%,7%[46.1 µM],x,129
O=C1/C(=C/c2ccccc2)SC(=S)N1CC(=O)N1CCCCC1c1cccnc1 (stereo not drawn),x,u,x,u,-90*
Cc1ccc(NC(=O)c2c(Nc3ccccc3C)sc(C(=O)c3ccccc3)c2N)cc1,u,u,x,x,-30
CC(=O)c1cccc(N=Nc2c(C)[nH]c3ccccc23)c1,17%,46%,-15%,u,18
Cc1ccc(NC(=O)c2sc3nc(CCl)[nH]c(=O)c3c2C)c(C)c1,11%,u,-28%[46.1 µM],11µM*,15
CCn1c(=N)n(CC(=O)c2ccc(OC)cc2)c2ccccc21,u,-5%,10µM*,-15%,23
O=C(CCC1N=C2c3ccccc3N=C(SCc3ccccc3F)N2C1=O)NCc1ccc(F)cc1 (stereo not drawn),u,-15%,x,x,31
CC1CCN(c2nc3c(c(=O)[nH]c(=O)n3C)n2Cc2ccccc2)CC1,x,0%,x,14%,-38
COCc1c(C(=O)N2CCN(C3CCCCC3)CC2)cnn1-c1ncc(C)c(-c2cccs2)n1,x,-1%,x,x,x
CCOC(=O)c1c(-c2ccc(C)cc2)csc1NC(=O)c1nc(SC(C)C)ncc1Cl,8%[46.1 µM],-1%,3%[46.1 µM],x,1
Cc1ccc(CN(C)C(=O)CN2C(=O)NC3(CCCc4ccccc43)C2=O)c(C)c1 (stereo not drawn),x,0%,x,10µM*,45
CNCCCCc1cnc(C)c2[nH]c3ccccc3c12,x,-10%,x,x,x
COc1ccc(S(=O)(=O)NCc2cccn2Cc2cc(C)ccc2C)cc1OC,-19%[46.1 µM],13%,x,x,-1
COc1ccc(NC(=S)NCCc2ccccc2)c(OC)c1,-1%,-3%,1%,22µM*,6
COc1ccc(CNc2nc3c(c(=O)n(Cc4ccc(Cl)cc4)c(=O)n3C)n2C)cc1,u,13µM*,u,u,u
COc1cc(/C=N/NC(=O)COc2ccc(Cl)cc2)ccc1OS(=O)(=O)c1ccc(C)cc1,u,-25%,u,11µM*,7
CC1CNCCN1S(=O)(=O)c1cccc2cnccc12 (stereo not drawn),u,u,u,u,-64*!
COc1ccc(N2C(=O)/C(=C/c3ccc([N+](=O)[O-])cc3)C=C2c2ccccc2)cc1,u,x,-17%,u,-101*
SMILES,LASV entry inh,FMDV inh,Marburg entry inh,HCV inh,HCMV antiviral
COc1ccc(C)cc1NC(=O)C1CCCN(S(=O)(=O)c2cnc[nH]2)C1 (stereo not drawn),x,-15%,x,-1%,-61*
CCCN(Cc1cccs1)C(=O)Nc1cc(C)ccc1OC,17%[46.1 µM],-5%,5%[46.1 µM],x,-18
O=C(c1cc(-c2ccccc2)nn1-c1ccccc1)N1CCN(S(=O)(=O)c2ccc(F)cc2)CC1,-18%,-6%,-23%,u,-77*
CCc1ccccc1N(CC)C(=O)c1cc2c(s1)-c1ccccc1OC2,x,-24%,u,x,-21
Cc1cc(C)c(S(=O)(=O)N2Cc3ccccc3-n3nncc3C2)c(C)c1,x,22µM*,x,x,u
CCOc1ccc(-c2nc(CSCC(=O)NC3CCCc4ccccc43)c(C)o2)cc1 (stereo not drawn),-12%,0%,-15%,18µM*,-24
O=C(c1ccc2c(c1)OCO2)N1C[C@@H]2[C@H](c3ccccc31)[C@H](CO)N2CC1CCCC1,x,x,x,x,-27
CCc1c(C)nc2ncnn2c1Nc1ccc(C)cc1,-1%,-24%,u,2%,8
CC(C)(C)[Si](C)(C)OCc1ccc(-c2c3c(cc4ccc(Cl)cc24)CCC3=O)cc1,x,x,x,x,1
Cc1ccc(C)c(N2CCN(C(=O)Cn3cnc4sc(C)c(S(=O)(=O)N5CCN(c6ncccn6)CC5)c4c3=O)CC2)c1,-23%[46.1 µM],u,u,x,-10
O=C(/C=C/c1ccc(Br)cc1)c1ccc(NC(=O)c2ccco2)cc1,-5%,4%,u,u,-29
O=C1/C(=C/c2ccccc2Cl)SC(=S)N1CCC(=O)N1CCCCC1CCO (stereo not drawn),x,-12%,x,18%,-81*
CCOc1ccccc1-n1nnc(-c2nsc(NC(=O)c3ccc(C)cc3)n2)c1C,-24%[46.1 µM],u,x,x,-75*
COc1cc(NC(=O)c2csc(C(O)c3ccc(C(C)(C)C)cc3)n2)cc(OC)c1OC (stereo not drawn),x,x,x,x,20
COc1cccc2sc(N(CCN(C)C)C(=O)/C=C/c3cccs3)nc12,x,0%,x,u,0
Nc1cc(=O)[nH]c(SCC(=O)Nc2cc(S(=O)(=O)N3CCCCCC3)ccc2Cl)n1,-2%,0%,-23%,1%,-6
CCOC(=O)c1sc2nc(C)nc(N3CCCCC3C)c2c1C (stereo not drawn),0%,-13%,u,-29%,-73*
Cc1cccc(C(=O)N(Cc2nc3ccccc3c(=O)[nH]2)C2CCCCC2)c1,-27%,-18%,-21%[46.1 µM],0%,-79*
CCOc1ccccc1CNc1nc2nc(C)cc(C)n2n1,3%[46.1 µM],-13%,2%[46.1 µM],x,11
CCN(c1ccccc1)S(=O)(=O)c1ccc(Cl)c(NC(=O)CN(C)Cc2cccc(F)c2)c1,u,-20%,u,8.9µM*,u
Cn1c(=O)c2c(-c3ccc(Br)cc3)n(CCc3ccccc3)cc2n(C)c1=O,-21%[46.1 µM],2%,u,x,43
CCOc1ccc(C(=O)/C=C/c2cn(CC(O)CN3CCc4ccccc43)c3ccccc23)cc1 (stereo not drawn),u,-14%,u,x,-23
COc1ccc(-c2oc(NC(=O)c3ccc(C)cc3)c(C#N)c2-c2ccc(OC)cc2)cc1,-24%,2%,u,-26%,9
COc1cccc(Nc2nccc(-c3cnn4ncccc34)n2)c1,0.56µM*,x,x,x,x
O=C(CN(c1ccccc1)S(=O)(=O)c1ccccc1)NCCSc1nc2ccccc2s1,-17%,22µM*,u,-5%,-20
CCN(CC)S(=O)(=O)c1ccc(N2C(=O)CC2(/C=C/c2ccccc2)C(=O)NC2CCCC2)cc1 (stereo not drawn),u,-15%,u,8%,-32

# Compound activity deposited in PubChem BioAssay by National Center for Advancing Translational Sciences (NCATS).
